Screens as filed in PubChem.
Only some compounds are listed: those with a hit (about 3% of all), similar ones and a draw of the others.
Tau fibril FP = blocks human tau fibril formation measured by polarization. P10636. K18 P301L tau heparin fibrillization, Alexa594 FP, 6 h. hit rate 0.39% among 280,000. Potency, µM (highest dose often 57.7 µM), for inactives: at the top dose activity, negative = inhibition, most hits filed as inhibitors. AID 1468; further: potency means the concentration at half of the fitted maximal effect; nearly all actives have a fitted effect of over 55% in size
Target sequence (P10636 561-689 P618L limits assumed): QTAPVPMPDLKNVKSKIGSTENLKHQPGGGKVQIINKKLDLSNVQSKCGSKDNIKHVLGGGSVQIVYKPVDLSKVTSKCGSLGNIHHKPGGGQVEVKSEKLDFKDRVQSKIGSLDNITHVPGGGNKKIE
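K18 P301L tau (15 uM unlabeled/0.24 uM Alexa 594-labeled, final) + compound + heparin 20 uM final; 100 mM NaOAc pH 7; 6 hr 37 C; ThT 30 uM final added, 1 hr RT; FP ex 555/em 632 nm.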
JMJD2E inh = inhibitors of human JMJD2E histone demethylase | JMJD2E catalytic domain, FDH-coupled NADH fluorescence (FDH is formaldehyde dehydrogenase) | hit rate 1.6% among 230,000 | B2RXH2 | AID 2147 | Potency, µM (doses to about 57.1 µM), for the others: top-dose activity change, negative = inhibition, actives largely listed as inhibitors; active means well fitted inhibition curve with a large enough effect, not every such curve was filed as active; inconclusive means small, poorly fitted or top-dose-only effect, or another doubt; inactive means no such curve, though single readings can be large or run the other way;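 further: potency means the concentration at half of the fitted maximal effect; 0% = wells with enzyme and -100% = buffer wells without enzyme; nearly all actives have a fitted effect of over 50% in size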
Target sequence (B2RXH2 1-337 limits assumed): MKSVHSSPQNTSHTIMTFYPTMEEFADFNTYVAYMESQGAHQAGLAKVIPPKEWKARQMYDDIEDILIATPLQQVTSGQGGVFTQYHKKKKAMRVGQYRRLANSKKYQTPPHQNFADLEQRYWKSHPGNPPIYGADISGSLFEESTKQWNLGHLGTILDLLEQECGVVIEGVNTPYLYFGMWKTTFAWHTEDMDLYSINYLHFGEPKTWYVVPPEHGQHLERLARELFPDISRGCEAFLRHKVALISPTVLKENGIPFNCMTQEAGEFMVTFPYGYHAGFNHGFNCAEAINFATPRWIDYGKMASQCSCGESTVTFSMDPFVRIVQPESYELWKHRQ
Tau fluor counter = counter-screen for tau fibril formation inhibitors | tau K18 P301L Alexa594 fluorescence, heparin fibrillization | Potency, µM (highest dose often 57.7 µM), for the others: at the highest dose activity change, negative = decrease | hit rate 0.93% among 280,000; further: potency means the concentration at half of the fitted maximal effect; nearly all actives have a fitted effect of over 55% in size
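Human tau K18 P301L (15 uM unlabeled, 0.24 uM Alexa 594-labeled) in 100 mM sodium acetate pH 7 with 20 uM heparin, 6 hr at 37 C. ThT 30 uM added, 1 hr ambient; Alexa 594 FP and total fluorescence read at 555/632 nm.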
Tau ThT inhib = tau fibrillization inhibition (ThT binding). P10636. recombinant tau K18 P301L (four-repeat tau fragment), heparin-induced fibrillization, ThT fluorescence. Potency, µM (titrated, usually from 57.4 µM), for inactives: at the highest dose activity, negative = inhibition, most hits filed as inhibitors. hit rate 2.1% among 270,000. AID 1460; further: potency means the concentration at half of the fitted maximal effect; nearly all actives have a fitted effect of over 55% in size
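Heparin-induced (20 uM) aggregation of recombinant human K18 P301L tau, 15 uM unlabeled with 0.24 uM labeled, pH 7 acetate buffer, 6 hr at 37 C with compound. Fibrils quantified by 30 uM ThT fluorescence after 1 hr ambient incubation.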
Coupling enz = inhibits coupling enzyme system, counter-screen for aldolase hits; coupling enzyme system counterscreen, AmpLite Red fluorescence; activity change, negative = inhibition, % at 58.2 µM, hits read low; hit rate 0.67% among 290,000; in the data active means activity change below about -30%
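Activity here indicates interference with the coupling reaction, not aldolase inhibition. Compounds at 57.5 uM final met coupling enzymes for 10 min at RT; substrate and AmpLite Red detection followed, with a 525/598 nm fluorescence read after 20 min.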
Active calls of the source: *; ? = inconclusive; / = no result given; [ ] = another dose, or the depositor's remark. Unless noted, the call rests on the fitted dose curve; in most records, active means well fitted curve in the direction sought with a large enough effect; inconclusive means small, poorly fitted or top-dose-only effect, or another doubt; inactive means no such curve, though single readings can be large; an effect the other way counts as inactive or inconclusive. Unless noted, on the % scale 0 is the no-effect control and ±100 the full control effect.

SMILES	Tau fibril FP	JMJD2E inh	Tau fluor counter	Tau ThT inhib	Coupling enz
CC(=C1C(=O)c2ccccc2C1=O)N1CCN(C/C=C/c2ccccc2)CC1	-2%	-4%	-29%	22µM*	-1
CSc1cccc(NC(=O)C2CCCN(C(=O)c3cnn(-c4ccc(F)cc4)c3-n3cccc3)C2)c1 (stereo unspecified)	-2%	/	?	-11%	/
CC(C)C[C@H](NC(=O)c1[nH]cnc1C(=O)Nc1ccc(CNC(=O)OC(C)(C)C)cc1)C(=O)OC(C)(C)C	?	-13%	?	4%	-18
Cc1nn(-c2ccccc2)c(NC(=O)NS(=O)(=O)c2ccc(Cl)cc2)c1C#N	/	/	/	/	4
COc1ccccc1CNC(=O)c1ccc2c(c1)sc1nc(-c3ccc(F)cc3)cn12	-6%	/	-3%	-6%	/
O=C(N/N=C/C(Br)=C/c1ccccc1)C(O)c1ccccc1 (stereo unspecified)	-13%	-2%	?	-12%	1
Cc1[nH]n(C(N)=S)c(=O)c1N=Nc1cccc(Cl)c1	/	/	/	/	3
COc1ccccc1NC(=O)c1cc2cc3ccc(OC)c(Cl)c3nc2s1	-3%	/	0%	1%	/
Nc1cc([N+](=O)[O-])ccc1Nc1ccccc1	?	-3%	?	16µM*	-2
CCOc1cc(N2CCOCC2)c(OCC)cc1NC(=O)CSc1ncn[nH]1	1%	-19%	-2%	-17%	-36*
Cc1c(C(=O)N2CCCCC2)oc2ccc(S(=O)(=O)N3CC(C)CC(C)C3)cc12 (stereo unspecified)	20µM*	-5%	?	?	0
C/C(=N\NC(=O)c1cc(-c2cccc(OC(C)C)c2)nc2ccccc12)c1cccnc1	/	/	/	/	-1
OC1C=C2CCN3Cc4cc5c(cc4C(C1O)C23)OCO5 (stereo unspecified)	-9%	25µM*	-19%	-14%	-5
Cc1ccc(C)n1-c1cc([N+](=O)[O-])ccc1-n1ccnc1	2%	-14%	-8%	-6%	2
O=C(NCc1ccc(F)cc1)C1CCN(C(=O)c2ccc(-n3ccc4ccccc43)s2)CC1	-14%	/	-9%	-7%	/
CC(=O)O[C@]1(C(C)=O)CC[C@H]2C3C=C(Cl)C4=CC(=O)[C@@H]5C[C@H]5[C@]4(C)C3CC[C@@]21C (stereo partly specified)	1%	4%	-13%	-14%	/
CC(O)[C@@H](O)[C@H]1CNc2nc(N)[nH]c(=O)c2N1 (stereo partly specified)	-4%	?	-25%	?	/
O=[N+]([O-])c1cc([N+](=O)[O-])c2c(=Nc3ccccc3)n(-c3ccccc3)n(O)c2c1	?	?	16µM*[quencher]	14µM*	-21
Cc1ccc(N=Cc2c(O)c3ccccc3oc2=O)cc1F	/	/	/	/	2
CN(/N=C/c1ccc(O)cc1O)c1ncc(C(F)(F)F)cc1Cl	17%	?	18µM*[quencher]	?	2
O=C(COc1ccc(Cl)cc1)Nc1ccccc1C(=O)OCc1cc(=O)n2ccsc2n1	7%	/	2%	0%	/
CN(C)c1cccc2c1c(NC(=O)Nc1ccccc1)nn2C	1%	?	-28%	?	-31*
O=C(O)c1cc(N/N=C/c2ccc(N3CCOCC3)s2)ccc1Cl	?	?	?	11µM*	-1
COc1ccc(Br)cc1C1CC(=O)N2CN(C)CSC2=C1C#N (stereo unspecified)	?	-4%	-15%	?	-10
Cc1cccc(OCCCC(=O)Nc2ccc(Br)cc2)c1	-7%	0%	-17%	1%	-1
SMILES	Tau fibril FP	JMJD2E inh	Tau fluor counter	Tau ThT inhib	Coupling enz
O=[N+]([O-])c1cc2c(cc1/C=N\NS(=O)(=O)c1ccccc1)OCO2	?	23%	-19%	?	0
N#C/C(=C/c1ccc(Br)o1)C(N)=S	-21%	?	28µM*[quencher]	18µM*	0
CC1(c2ccccc2)CC(C)(C)N2C(=O)C3(C(C#N)=C(N)Oc4cc(O)ccc43)c3cccc1c32 (stereo unspecified)	25µM*	-2%	?	-19%	0
O=C1/C(=C/c2cccnc2)CCc2c1[nH]c1ccccc21	-1%	-9%	-23%	7.1µM*	-8
O=C1C(NS(=O)(=O)c2cccs2)=C(N2CCN(c3ccccc3)CC2)C(=O)c2ccccc21	?	-25%	?	6.3µM*	-33*
COc1ccc(CSCC(=O)N/N=C/c2ccccc2O)cc1	-9%	32µM*	-27%	-8%	-17
CCN1C(=O)/C(=C2/C(=O)N3c4c(cc(OC(C)=O)cc42)C(C)=CC3(C)C)SC1=S	22%	14%	?	?	0
OCc1cnc(SCc2cccc(F)c2)n1Cc1ccc(F)cc1	0%	/	4%	10%	/
O=C1NC(=S)S/C1=C\c1ccc(SCc2ccco2)o1	?	?	?	4.5µM*	2
COc1ccc(OC)c(C2=Nn3c(nnc3-c3ccc(OC)c(OC)c3)SC2)c1	/	/	/	/	2
